The list is not random: actives were taken first. Their share in the collection is about 4.6%.
D1 antag: Antagonist of Human D 1 Dopamine Receptor: qHTS; D(1A) dopamine receptor (Homo sapiens), P21728; HEK293 TREx D1 cells, calcium flux, dopamine EC80; active compounds read low; activity change, negative = inhibition, % at 10 µM; actives 3.2% (n = 360,000); AID 504652, 2011; in the data active means activity change below about -30%; further: on the % scale 0 is the no-effect control and ±100 the full control effect
Target sequence (P21728 whole entry, looked up): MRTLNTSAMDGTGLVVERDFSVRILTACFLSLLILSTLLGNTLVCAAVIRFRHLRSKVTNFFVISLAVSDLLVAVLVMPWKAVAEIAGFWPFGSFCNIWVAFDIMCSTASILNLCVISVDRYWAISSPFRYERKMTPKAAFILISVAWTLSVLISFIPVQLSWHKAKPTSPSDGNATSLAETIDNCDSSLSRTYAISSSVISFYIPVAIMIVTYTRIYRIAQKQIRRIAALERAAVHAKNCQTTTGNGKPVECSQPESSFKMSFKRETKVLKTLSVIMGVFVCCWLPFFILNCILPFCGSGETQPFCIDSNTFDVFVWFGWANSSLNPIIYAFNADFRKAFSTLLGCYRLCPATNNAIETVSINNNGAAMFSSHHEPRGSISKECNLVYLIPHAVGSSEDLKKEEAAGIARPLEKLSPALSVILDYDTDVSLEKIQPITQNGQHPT
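Allosteric or orthosteric antagonism assessed as attenuation of the calcium response to EC80 dopamine, added 180 s after compound, in induced HEK293 Trex D1 cells loaded with no-wash calcium dye.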
D1 ag: Allosteric Agonists of the Human D1 Dopamine Receptor: qHTS; D(1A) dopamine receptor (Homo sapiens), P21728; HEK293 T-REx D1 cells, calcium flux, agonist mode; activation, % at 2 µM; actives 1% (n = 360,000); further: 0% is about no effect
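Inducible HEK293 T-REx D1 cells, force-coupled to calcium signalling, were plated at 4000 cells/well with tetracycline and held overnight at 30 C. After no-wash calcium dye loading, compound-evoked calcium rise over 180 s flagged agonists.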
TRHR enhancer: qHTS for Small Molecule Agonists and Allosteric Enhancers of Human TRH Receptor: Primary Screen for Enhancers; actives 0.66% (n = 360,000); TRHR cells, fluo-8 calcium fluorescence, EC20 TRH enhancement; Thyrotropin-releasing hormone receptor (Homo sapiens), P34981; enhancement, % at 2 µM; in the data active means enhancement above about 30%; further: 0% is about no effect
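Enhancer read-out: after compound pinning and an initial kinetic agonist-mode read, an EC20 of TRH (10 nM final) was injected and fluo-8 calcium signal (Ex 480/Em 530) followed at 1 s/cycle for 100 cycles in TRHR-expressing cells.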
D1 PAM: Potentiators of Human D1 Dopamine Receptor: qHTS; actives 0.036% (n = 360,000); AID 504651, 2011; HEK293 TREx D1 cells, calcium flux, dopamine EC20 potentiation; potentiation, % at 10 µM; D(1A) dopamine receptor (Homo sapiens), P21728; in the data active means potentiation above about 30%; further: 0% is about no effect
TRHR ag: qHTS for Small Molecule Agonists and Allosteric Enhancers of Human TRH Receptor: Primary Screen for Agonists | TRHR cells, calcium flux fluo-8, FDSS agonist mode | activation, % at 2 µM | actives 0.18% (n = 360,000) | AID 493084, 2011; further: 0% is about no effect
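TRHR-expressing cells loaded with fluo-8 calcium dye; 23 nL library compound pin-transferred, kinetic FDSS fluorescence (Ex 480/Em 530) recorded about 180 s for agonist-induced calcium release, before a 10 nM TRH EC20 addition for potentiator mode.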
* hit, by the source's call; . = no result shown. Unless noted, no stated cut-off is given here; in the data, active means activation above about 30%; inactive means the rest.

SMILES	D1 antag	D1 ag	TRHR enhancer	D1 PAM	TRHR ag
O=C(Nc1ccc(F)cc1F)Nc1csc2ccccc12	-33*	13	1	-5	2
COc1ccc2cc3cc(C(=O)NCCN4CCN(c5ccccc5F)CC4)oc3nc2c1	-19	0	-5	-7	-1
O=C(Nc1ccc(N2CCC(c3ccccc3)C2)c(C(=O)O)c1)c1ccc(Cl)cc1 (stereo unspecified)	-5	2	3	-4	0
Cc1cc(C)cc(NC(=O)N2CCN3CCCCC3C2)c1 (stereo unspecified)	-10	2	0	-2	0
COc1cc2c(cc1OC)C(COc1cccc(C(F)(F)F)c1)NCC2 (stereo unspecified)	3	32*	4	-7	4
COc1cccc(NC(CNS(=O)(=O)c2ccc(C)cc2)c2ccccc2)c1 (stereo unspecified)	-7	2	8	-2	-1
COc1cc2c(cc1OC)C1O[C@](c3ccsc3)(C2)Oc2c1c(=O)oc1ccc(F)cc21	-26	2	18	-6	1
O=C(NC(=S)N1CCN(C/C=C/c2ccccc2)CC1)c1ccc(F)cc1	-16	7	-4	-3	0
CC(C)(C)c1cc[n+](-c2[nH]c(=O)sc2/C=N/NC([S-])=Nc2ccccc2)cc1	4	91*	1	-2	18
COc1ccccc1NC(=O)c1sc2nc(-c3cc4cc(Cl)ccc4oc3=O)[nH]c(=O)c2c1C	-26	12	7	-4	0
CSc1ccc(-c2nnc(NC(=O)c3ccc4c(c3)OCCO4)o2)cc1	-8	3	4	-2	0
CCCCNC(=O)c1sc(=S)n2c1[nH]c(=O)c1ccccc12	-16	30*	2	-8	5
CC(C)C(NC(=O)c1ccccc1F)C(=O)NCc1ccccc1 (stereo unspecified)	-57*	0	-4	-9	0
O=C(CN1CCOCC1)Nc1ccc(Cl)c(Cl)c1	-1	3	-1	0	2
O=C(Cn1c(=O)oc2cc(S(=O)(=O)NC3CCCC3)ccc21)Nc1ccc(F)c(F)c1	-3	2	4	-7	0
CC1(C(=O)NC(=S)NNC(=O)c2ccncc2)CCCCC1	-18	43*	-2	-2	12
O=C1c2ccccc2C(=O)N1CC(O)COc1ccc(Cl)cc1 (stereo unspecified)	-31*	0	10	-10	-1
Cc1cnc(C(=O)OCC(=O)Nc2ccc(C)c(S(=O)(=O)N3CCCCCC3)c2)cn1	12	1	33*	-2	0
O=C(c1ccoc1)N1CCC2(CC1)Oc1ccc(Cl)cc1C(=O)C21CC(c2cccnc2)=NO1 (stereo unspecified)	-100*	5	-2	-9	2
COc1ccc(C2=NS(=O)(=O)N(C)C(C(=O)Nc3ccc(OC)c(OC)c3)=C2)cc1	-34*	2	1	-12	0
C=CCOC(=O)C1=C(C)NC(SCC(N)=O)=C(C#N)C1c1cccs1 (stereo unspecified)	-45*	-1	0	-4	0
CCOc1ccccc1-n1nnnc1SCc1nc2ccccc2s1	-31*	13	-11	-3	0
Cc1cc(OCC(=O)NNC(=O)c2ccncc2)cc(C)c1Cl	12	7	-1	-6	0
O=C(CNC(=O)c1ccccc1)NC1(C(=O)NC2CCCC2)CCCCC1	2	0	-5	0	0
Oc1c(C=Nc2ccc(Cl)cn2)sc2ccccc12	-9	26	-2	0	11
SMILES	D1 antag	D1 ag	TRHR enhancer	D1 PAM	TRHR ag
N#Cc1cccc(NC(=O)COC(=O)Cn2nc(-c3ccccc3)oc2=O)c1	-85*	18	-8	.	0
O=c1c2cc3c(cc2[nH]c(=S)n1CCN1CCOCC1)OCO3	-50*	1	-6	-3	0
O=C(COc1ccc(Cl)cc1)Nc1ccc(C(=O)NCc2cccnc2)cc1	6	10	1	-4	0
COc1ccc(OCC(=O)NC2CCCc3ccccc32)cc1 (stereo unspecified)	-4	2	-2	-4	0
CCc1ccc(OC)c(S(=O)(=O)NCCOc2ccccc2)c1	3	4	31*	-6	-2
CCCCCc1cc(=O)oc2c(C(CCN3CCCCC3)c3cc(OC)c(OC)c(OC)c3)c(OC)cc(OC)c12 (stereo unspecified)	15	18	6	2	3
CCOC(=O)c1cnc2c(C)c(Cl)ccc2c1Nc1ccc(S(=O)(=O)Nc2ncccn2)cc1	-39*	3	0	-5	-1
COc1ccc(N2CCN(CCCNC(=O)C3COc4ccccc4C3)CC2)cc1 (stereo unspecified)	-19	13	8	-1	0
O=C(O)C(=O)/C(=C\c1cccc2ccccc12)c1ccc2ccccc2n1	3	31*	-2	-3	3
CC1=C(C(=O)Nc2cccc(C(=O)NCc3ccccc3C)c2)SCCO1	-1	4	2	4	0
CCOC(=O)C1=NN(C(=O)c2cccc(Br)c2)C(O)(C(C)(C)C)C1 (stereo unspecified)	-9	51*	-8	-10	22
COc1ccc2nc(N(Cc3cccnc3)C(=O)Cc3ccccc3)sc2c1	.	18	3	-1	-1
COc1ccc(C(CCNCc2ccc(N(C)C)cc2)c2ccccc2OC)cc1 (stereo unspecified)	11	6	2	-10	0
Cc1ccc(S(=O)(=O)NCC(=O)OCc2cc(=O)oc3cc(C)ccc23)cc1	-27	4	2	-7	0
Cc1ccc(NC(=O)c2c(C)nc3sc(C(=O)Nc4ccc(F)cc4)c(N)c3c2-c2ccccc2Cl)c(C)c1	-39*	5	-2	1	1
COc1ccc(C(=O)/C(=C\c2ccco2)N2C=CC=CC2=C(C#N)C#N)cc1	-41*	9	-7	-8	0
COc1cccc2cc(C(=O)CS(=O)(=O)c3ccc(Cl)cc3)c(=O)oc12	34	3	34*	2	1
COCCCn1c(=O)c2sccc2n2c(CCCC(=O)NCc3ccc(OC)cc3)nnc12	-31*	4	1	-2	0
COc1ccc(S(=O)(=O)c2c(Nc3ccc(F)cc3)sc(C(=O)c3ccc(C)cc3C)c2N)cc1	23	21	-8	4	2
CC(C)C[C@@H](CN=[N+]=[N-])N1CCN(C)CCC1=O	-3	2	31*	2	0
Cc1cc(C)n2nc(C(=O)OCC(=O)NCc3ccc(Cl)cc3)nc2n1	-33*	-1	3	-6	0
